# From the supplement of paper PMC11006884
# Of roughly 6,500 targets only a part is listed; those with a hit were picked by preference. About 2% of all pairs of compound and target were hits.
# Compound: COC(=O)C#Cc1ccccc1 [methyl 3-phenylpropiolate]
# Experiment: log2 ratio of iodoacetamide-alkyne labeling of the cysteine site, DMSO over compound (competition); higher = stronger covalent engagement of the cysteine by the compound, active = 1 or more
# Conditions: 500 µM; treatment time 1 h; system: HEK293T cell lysate
# In short: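 For each cysteine, the log2 competition ratio is mean control-channel reporter intensity over mean compound-channel reporter intensity. HEK293T lysate (2 mg/mL) was exposed to vehicle or electrophile (500 µM, 1 h, ambient temperature), labelled with iodoacetamide alkyne (1 h), clicked to sCIP-TMT reagents, digested overnight with trypsin at 37 °C, streptavidin-enriched and analysed by Orbitrap Eclipse LC-MS/MS with FAIMS and FragPipe. Cysteines quantified in only one of three replicates, each with duplicate channels, were excluded.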
# Chain of UniProt Q9NSD9 (Q9NSD9 whole entry, looked up): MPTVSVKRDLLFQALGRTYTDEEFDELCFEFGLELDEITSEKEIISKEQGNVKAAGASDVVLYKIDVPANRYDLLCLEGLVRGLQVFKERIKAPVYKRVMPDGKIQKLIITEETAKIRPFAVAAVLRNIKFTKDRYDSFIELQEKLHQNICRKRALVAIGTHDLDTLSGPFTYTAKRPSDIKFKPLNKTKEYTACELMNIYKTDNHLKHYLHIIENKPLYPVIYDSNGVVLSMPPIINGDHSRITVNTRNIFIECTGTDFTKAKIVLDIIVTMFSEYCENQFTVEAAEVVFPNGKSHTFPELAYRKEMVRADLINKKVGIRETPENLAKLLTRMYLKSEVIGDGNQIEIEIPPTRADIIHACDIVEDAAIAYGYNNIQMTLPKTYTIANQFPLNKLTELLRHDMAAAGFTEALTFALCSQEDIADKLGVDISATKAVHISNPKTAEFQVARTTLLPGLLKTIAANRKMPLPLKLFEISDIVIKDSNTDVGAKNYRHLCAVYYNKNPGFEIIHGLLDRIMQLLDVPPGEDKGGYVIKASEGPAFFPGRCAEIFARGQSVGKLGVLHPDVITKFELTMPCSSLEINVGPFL
# Chain of UniProt Q9NZB2 (Q9NZB2 whole entry, looked up): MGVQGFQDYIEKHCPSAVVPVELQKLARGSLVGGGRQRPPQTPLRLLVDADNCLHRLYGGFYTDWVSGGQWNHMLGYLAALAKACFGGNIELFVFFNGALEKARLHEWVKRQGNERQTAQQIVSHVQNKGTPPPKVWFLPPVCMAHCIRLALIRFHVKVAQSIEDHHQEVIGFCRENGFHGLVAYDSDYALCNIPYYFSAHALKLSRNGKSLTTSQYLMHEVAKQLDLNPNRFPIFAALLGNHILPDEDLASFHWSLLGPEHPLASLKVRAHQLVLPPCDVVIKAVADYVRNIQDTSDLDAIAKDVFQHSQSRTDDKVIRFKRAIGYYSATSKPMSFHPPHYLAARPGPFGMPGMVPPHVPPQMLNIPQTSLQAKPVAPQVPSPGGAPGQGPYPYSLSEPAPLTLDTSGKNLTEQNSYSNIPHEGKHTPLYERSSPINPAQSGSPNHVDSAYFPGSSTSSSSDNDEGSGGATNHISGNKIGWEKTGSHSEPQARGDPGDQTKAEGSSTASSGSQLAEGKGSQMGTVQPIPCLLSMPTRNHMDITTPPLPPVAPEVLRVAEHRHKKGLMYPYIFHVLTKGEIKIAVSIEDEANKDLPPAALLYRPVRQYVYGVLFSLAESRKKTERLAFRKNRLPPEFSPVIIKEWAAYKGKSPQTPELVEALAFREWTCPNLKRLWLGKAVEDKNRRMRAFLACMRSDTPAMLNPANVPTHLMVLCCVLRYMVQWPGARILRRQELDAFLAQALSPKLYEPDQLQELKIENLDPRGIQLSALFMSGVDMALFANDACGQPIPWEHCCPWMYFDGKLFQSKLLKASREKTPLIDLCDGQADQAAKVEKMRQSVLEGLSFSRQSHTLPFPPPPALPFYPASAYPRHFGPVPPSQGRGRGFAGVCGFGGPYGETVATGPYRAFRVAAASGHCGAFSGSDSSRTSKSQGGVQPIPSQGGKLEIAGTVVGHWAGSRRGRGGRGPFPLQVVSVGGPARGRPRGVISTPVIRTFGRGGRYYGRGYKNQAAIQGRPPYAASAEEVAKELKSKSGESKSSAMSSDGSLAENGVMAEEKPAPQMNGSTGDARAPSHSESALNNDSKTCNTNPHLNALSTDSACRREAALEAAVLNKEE
# Chain of UniProt Q9NXV2 (Q9NXV2 whole entry, looked up): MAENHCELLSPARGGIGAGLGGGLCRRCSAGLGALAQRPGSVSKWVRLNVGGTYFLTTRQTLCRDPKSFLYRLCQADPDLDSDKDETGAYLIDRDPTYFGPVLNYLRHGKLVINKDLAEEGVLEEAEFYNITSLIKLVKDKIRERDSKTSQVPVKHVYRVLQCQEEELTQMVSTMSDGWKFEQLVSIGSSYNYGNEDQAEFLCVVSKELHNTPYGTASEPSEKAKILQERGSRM
# Chain of UniProt Q9ULH0 (Q9ULH0 whole entry, looked up): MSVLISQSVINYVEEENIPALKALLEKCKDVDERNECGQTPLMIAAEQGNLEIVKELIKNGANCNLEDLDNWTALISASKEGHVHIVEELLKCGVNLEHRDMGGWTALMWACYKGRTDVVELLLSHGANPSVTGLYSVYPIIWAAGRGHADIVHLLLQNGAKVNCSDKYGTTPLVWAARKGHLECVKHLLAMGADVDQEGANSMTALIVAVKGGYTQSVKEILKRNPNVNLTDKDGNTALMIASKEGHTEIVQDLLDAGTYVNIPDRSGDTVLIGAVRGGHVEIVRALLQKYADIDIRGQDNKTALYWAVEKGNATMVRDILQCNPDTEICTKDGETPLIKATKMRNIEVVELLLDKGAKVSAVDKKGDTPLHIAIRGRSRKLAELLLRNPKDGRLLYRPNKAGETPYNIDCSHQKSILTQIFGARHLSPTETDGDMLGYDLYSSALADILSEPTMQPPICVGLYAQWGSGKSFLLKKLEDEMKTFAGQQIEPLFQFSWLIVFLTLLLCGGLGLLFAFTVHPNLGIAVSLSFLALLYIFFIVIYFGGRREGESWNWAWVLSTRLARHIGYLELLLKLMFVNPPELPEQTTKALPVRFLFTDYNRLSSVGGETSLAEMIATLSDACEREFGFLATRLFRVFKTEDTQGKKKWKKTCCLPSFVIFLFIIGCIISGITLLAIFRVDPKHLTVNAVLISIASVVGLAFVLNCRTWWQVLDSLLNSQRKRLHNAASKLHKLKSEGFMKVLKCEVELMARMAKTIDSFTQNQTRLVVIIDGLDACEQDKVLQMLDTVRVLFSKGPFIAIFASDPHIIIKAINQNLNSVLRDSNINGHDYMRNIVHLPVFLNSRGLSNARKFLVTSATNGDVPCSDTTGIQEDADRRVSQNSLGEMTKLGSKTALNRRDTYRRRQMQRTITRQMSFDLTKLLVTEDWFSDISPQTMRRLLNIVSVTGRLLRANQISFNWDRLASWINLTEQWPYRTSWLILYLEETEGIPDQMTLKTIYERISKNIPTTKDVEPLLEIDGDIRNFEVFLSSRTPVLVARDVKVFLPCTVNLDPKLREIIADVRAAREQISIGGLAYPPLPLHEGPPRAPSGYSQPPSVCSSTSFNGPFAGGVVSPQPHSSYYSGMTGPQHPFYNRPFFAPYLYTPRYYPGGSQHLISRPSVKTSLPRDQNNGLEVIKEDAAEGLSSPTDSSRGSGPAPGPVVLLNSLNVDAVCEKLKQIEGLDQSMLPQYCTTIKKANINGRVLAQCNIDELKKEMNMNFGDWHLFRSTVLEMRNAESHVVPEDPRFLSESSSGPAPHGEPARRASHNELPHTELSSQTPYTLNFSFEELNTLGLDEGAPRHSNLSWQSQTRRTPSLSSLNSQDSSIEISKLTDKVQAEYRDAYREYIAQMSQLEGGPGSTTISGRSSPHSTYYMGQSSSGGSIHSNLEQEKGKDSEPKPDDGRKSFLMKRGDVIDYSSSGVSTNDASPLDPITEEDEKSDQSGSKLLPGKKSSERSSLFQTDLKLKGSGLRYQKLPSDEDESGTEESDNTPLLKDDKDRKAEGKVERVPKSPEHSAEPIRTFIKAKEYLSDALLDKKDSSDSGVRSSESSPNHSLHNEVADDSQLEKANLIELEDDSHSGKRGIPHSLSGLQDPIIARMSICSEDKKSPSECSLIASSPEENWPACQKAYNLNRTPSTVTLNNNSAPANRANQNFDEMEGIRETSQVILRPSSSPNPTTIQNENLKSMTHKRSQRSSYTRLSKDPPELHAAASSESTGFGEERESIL
# Chain of UniProt Q9Y6X4 (Q9Y6X4 whole entry, looked up): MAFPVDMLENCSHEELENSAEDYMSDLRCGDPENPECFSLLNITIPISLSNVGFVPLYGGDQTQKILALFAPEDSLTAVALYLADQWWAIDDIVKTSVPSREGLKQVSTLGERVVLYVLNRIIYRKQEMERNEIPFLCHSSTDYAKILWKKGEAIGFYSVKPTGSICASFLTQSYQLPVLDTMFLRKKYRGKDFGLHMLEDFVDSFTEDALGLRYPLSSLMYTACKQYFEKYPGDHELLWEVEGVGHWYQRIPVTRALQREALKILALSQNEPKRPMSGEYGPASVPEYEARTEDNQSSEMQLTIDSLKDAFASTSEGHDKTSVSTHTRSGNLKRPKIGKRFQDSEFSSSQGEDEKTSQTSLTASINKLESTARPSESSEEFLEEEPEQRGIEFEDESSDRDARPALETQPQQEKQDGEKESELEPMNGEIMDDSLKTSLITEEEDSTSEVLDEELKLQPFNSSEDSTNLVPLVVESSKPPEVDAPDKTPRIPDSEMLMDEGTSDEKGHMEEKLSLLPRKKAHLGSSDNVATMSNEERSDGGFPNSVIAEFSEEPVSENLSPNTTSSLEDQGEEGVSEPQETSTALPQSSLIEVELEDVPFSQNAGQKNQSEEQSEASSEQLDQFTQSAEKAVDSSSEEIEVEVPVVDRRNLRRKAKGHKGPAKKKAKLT
# Chain of UniProt Q9UGI8 (Q9UGI8 whole entry, looked up): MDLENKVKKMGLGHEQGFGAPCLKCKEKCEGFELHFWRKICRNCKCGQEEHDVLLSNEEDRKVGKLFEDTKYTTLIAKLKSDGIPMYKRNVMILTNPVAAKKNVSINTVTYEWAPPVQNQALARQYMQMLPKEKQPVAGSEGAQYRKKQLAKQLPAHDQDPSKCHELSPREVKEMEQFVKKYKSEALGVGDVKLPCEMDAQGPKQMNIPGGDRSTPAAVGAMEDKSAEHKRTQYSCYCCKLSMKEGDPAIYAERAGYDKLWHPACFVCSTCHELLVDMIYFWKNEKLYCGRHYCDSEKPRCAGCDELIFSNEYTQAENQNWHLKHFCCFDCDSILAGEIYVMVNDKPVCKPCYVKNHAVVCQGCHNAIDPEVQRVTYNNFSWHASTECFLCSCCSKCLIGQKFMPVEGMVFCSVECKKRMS
# Chain of UniProt Q9NR31 (Q9NR31 whole entry, looked up): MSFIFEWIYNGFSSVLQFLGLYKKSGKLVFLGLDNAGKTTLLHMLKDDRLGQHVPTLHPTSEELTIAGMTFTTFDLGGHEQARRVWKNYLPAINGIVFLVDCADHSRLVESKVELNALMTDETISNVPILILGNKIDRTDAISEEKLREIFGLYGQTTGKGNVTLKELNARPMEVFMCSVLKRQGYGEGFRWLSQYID
row,Target,log2 ratio of iodoacetamide-alkyne labeling
1,ZMYM2 C852 (UniProt Q9UBW7),0.581 (inactive)
2,KCTD5 C28 (UniProt Q9NXV2),0.129 (inactive)
3,ATXN10 C356 (UniProt Q9UBB4),1.32 (active)
4,MBNL1 C27 (UniProt Q9NR56),0.203 (inactive)
5,AGTPBP1 C567 (UniProt Q9UPW5),1.18 (active)
6,FARSB C195 (UniProt Q9NSD9),0.621 (inactive)
7,TACC3 C206 (UniProt Q9Y6A5),-0.132 (inactive)
8,UniProt Q9UK61_C429,0.233 (inactive)
9,MLXIP C738 (UniProt Q9HAP2),-0.0833 (inactive)
10,STUB1 C199 (UniProt Q9UNE7),0.493 (inactive)
11,UBE2O C400 (UniProt Q9C0C9),-0.416 (inactive)
12,FAM120A C279 (UniProt Q9NZB2),-0.00137 (inactive)
13,STRN4 C337 (UniProt Q9NRL3),0.488 (inactive)
14,KIDINS220 C867 (UniProt Q9ULH0),0.436 (inactive)
15,DDA1 C25 (UniProt Q9BW61),0.36 (inactive)
16,UniProt Q9NWR8_C324,1.65 (active)
17,TRABD C287 (UniProt Q9H4I3),0.0519 (inactive)
18,UniProt Q9NRP4_C80,0.483 (inactive)
19,LSM7 C76 (UniProt Q9UK45),0.0557 (inactive)
20,UniProt Q9Y312_C156,0.41 (inactive)

row,Target,log2 ratio of iodoacetamide-alkyne labeling
1,MRPS7 C152 (UniProt Q9Y2R9),-0.102 (inactive)
2,PRPF19 C230 (UniProt Q9UMS4),0.231 (inactive)
3,UBE2O C598 (UniProt Q9C0C9),0.166 (inactive)
4,SAR1A C178 (UniProt Q9NR31),0.0354 (inactive)
5,ITSN2 C810 (UniProt Q9NZM3),0.0149 (inactive)
6,FAM169A C138 (UniProt Q9Y6X4),0.201 (inactive)
7,OPA3 C164 (UniProt Q9H6K4),0.331 (inactive)
8,UniProt Q9NQG6_C111,0.389 (inactive)
9,NCDN C4 (UniProt Q9UBB6),1.66 (active)
10,LARS C573 (UniProt Q9P2J5),0.342 (inactive)
11,UniProt Q9NWY4_C17,0.873 (inactive)
12,MDN1 C172 (UniProt Q9NU22),0.0689 (inactive)
13,SAMHD1 C80 (UniProt Q9Y3Z3),0.175 (inactive)
14,PDS5B C1069 (UniProt Q9NTI5),0.199 (inactive)
15,TANC1 C1594 (UniProt Q9C0D5),1.06 (active)
16,FAM83D C19 (UniProt Q9H4H8),1.11 (active)
17,HOOK1 C432 (UniProt Q9UJC3),0.385 (inactive)
18,TES C196 (UniProt Q9UGI8),0.308 (inactive)
19,ANAPC1 C1412 (UniProt Q9H1A4),0.0508 (inactive)
20,UniProt Q9NVH0_C284,0.123 (inactive)
